Shown are actives, neighbours in structure and some others; about 1.4% of the full set was active somewhere.
Wee1 degr inh = human Wee1 degradation inhibition, primary screen. reporter increase, % at 5 µM. 220,000 tested, 1.2% active. HeLa Luc-Wee1K328M stability, luciferase luminescence; 100% = proteasome inhibitor MG132 effect. AID 1321;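 active = activation above the mean of all tested compounds plus 3 SD, set per screening run, cut at about 8.8% in these data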;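 also: cells exposed to compound for 20 h before luminescence read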
Target sequence (P30291 whole entry K328M): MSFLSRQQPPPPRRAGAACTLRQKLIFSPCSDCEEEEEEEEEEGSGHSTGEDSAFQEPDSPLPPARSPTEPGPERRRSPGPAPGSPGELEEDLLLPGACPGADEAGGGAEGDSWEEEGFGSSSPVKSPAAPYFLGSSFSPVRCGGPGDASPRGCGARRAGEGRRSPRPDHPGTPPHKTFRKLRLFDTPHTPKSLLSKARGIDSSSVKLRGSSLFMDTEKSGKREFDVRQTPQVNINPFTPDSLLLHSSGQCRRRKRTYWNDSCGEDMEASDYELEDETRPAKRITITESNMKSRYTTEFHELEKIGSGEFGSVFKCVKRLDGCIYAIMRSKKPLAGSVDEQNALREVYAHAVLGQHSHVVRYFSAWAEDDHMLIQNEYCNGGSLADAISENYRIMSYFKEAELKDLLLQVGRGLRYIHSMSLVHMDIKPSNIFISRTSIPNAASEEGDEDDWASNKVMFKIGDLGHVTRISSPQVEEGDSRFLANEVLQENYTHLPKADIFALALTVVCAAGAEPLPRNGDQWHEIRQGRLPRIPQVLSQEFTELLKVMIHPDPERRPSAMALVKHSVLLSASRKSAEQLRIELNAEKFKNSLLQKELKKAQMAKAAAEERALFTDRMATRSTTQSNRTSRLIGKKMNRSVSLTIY
TNF necrop inh = inhibitors of TNF-alpha induced necroptosis in Jurkat FADD-/- cells. Jurkat FADD-/- TNF necroptosis rescue, ATP luminescence, 24 h; 0 = TNF only, 100 = no-TNF cells. activation (protection from cell death), % at 10 µM. 220,000 tested, 0.068% active. AID 463075;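 active = activation, meaning protection from cell death, of at least 50% relative to plate controls; inactive = activation below 50%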;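 also: necroptosis triggered by 40 ng/mL TNF-alpha added together with compound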
zVAD death inh = blocks zVAD induced death of L929 cells | L929 zVAD necroptosis rescue, ATP luminescence, 24 h; with zVAD 60 µM | viability rescue, % at 10 µM | 220,000 tested, 0.38% active | AID 1377;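 active = activation, scaled between plate controls, above about 75%, limit read from the data; inactive = activation under that limit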
HSV augment = HSV replication enhancement; HSV replication augmentation in cells, fold increase; maximum fold increase; 220,000 tested, 0.005% active; AID 1956; in the data active = maximum fold increase above about 1.5; tested in PC3 cells
V-ATPase pH = alters yeast V-ATPase proton transport; 350,000 tested, 0.37% active; S. cerevisiae, pHLuorin cytosolic pH fluorescence; response, % at 10 µM; AID 504577; in the data active = response mostly above about 7.3%, no sharp cut-off; inactive = mostly below about 5.4%; also: actives read high
V-ATPase pH SP = regulators of yeast V-ATPase proton transport; shares compounds with V-ATPase pH; response, % at 10 µM; 980 tested, 2% active; S. cerevisiae pHLuorin cytosolic pH; AID 602197; in the data active = response above about 24%
Numbers stand for hits; . = inactive; / = not tested or not shown.

SMILES	Wee1 degr inh	TNF necrop inh	zVAD death inh	HSV augment	V-ATPase pH	V-ATPase pH SP
CC(C)CCN1CCN(Cc2cccn2-c2nccs2)CC1CCO (stereo not drawn)	.	.	.	.	.	/
COC/C=C/C1=CC2=CC(=O)C(C)(OC(=O)c3cnc4ccccc4n3)C(=O)C2=CN1C1CC1 (stereo not drawn)	/	/	/	.	12	.
Clc1cccc(/C=N/N2CCN(Cc3ccccc3)CC2)c1	/	/	/	/	14	.
COc1cccc(/C=C/C(=O)Nc2cc(S(=O)(=O)N3CCOCC3)ccc2OC)c1	/	/	/	/	12	.
Cc1ccnc2nc(C(=O)OCC(=O)NC(=O)NCc3ccco3)nn12	.	.	.	.	.	/
CCC(C)NS(=O)(=O)c1ccc(OCC(=O)Nc2ccc(F)cc2F)cc1 (stereo not drawn)	.	.	.	.	.	/
C[C@@H](NC(=O)c1ncn2c1c(=O)[nH]c1ccc(Br)cc12)c1ccccc1	/	/	/	/	.	/
Cc1cc(OC(C)C(=O)NCCN2CCOCC2)c2c(C)cc(=O)oc2c1 (stereo not drawn)	/	/	/	/	.	/
CC(C)(C)NC(=O)CCN(/N=C/c1ccccc1F)C1=NS(=O)(=O)c2ccccc21	/	/	/	/	.	/
Cc1ccccc1C(=O)NC(=S)Nc1ccc(S(=O)(=O)N2CCOCC2)cc1	.	.	.	.	9.5	.
OCCC1CN(Cc2ccccc2OC2CCCC2)CCN1Cc1ccsc1 (stereo not drawn)	.	.	.	.	8.4	.
CC1CC(C)(C)NC(=S)N1CC(=O)NCc1ccc(F)cc1 (stereo not drawn)	.	.	.	.	8.5	.
COc1ccc(N2C[C@H](CSC)[C@@H](CC(=O)Nc3ccccc3)C2=O)cc1	/	/	/	/	7.0	.
CCN(CC(=O)Nc1c(F)cccc1F)C(=O)C1CC(=O)N(CCc2ccccc2)C1 (stereo not drawn)	/	/	/	/	.	/
CN(C)c1ncnc2c1C(c1ccccc1)C(C)(C)O2 (stereo not drawn)	/	/	/	/	.	/
COc1ccc2[nH]c3c(c2c1)CCN1C(=O)N([C@@H](C)C(=O)NCCc2ccc(F)cc2)C(=O)[C@]31C	/	/	/	/	.	/
CC(=O)c1sc(NC(=O)C2CCCN2S(=O)(=O)c2ccccc2F)nc1C (stereo not drawn)	/	/	/	/	.	/
CCc1noc(C)c1C(=O)Nc1ccc(C#N)cc1	/	/	/	/	.	/
O=C(NCc1ccco1)C(=O)NCC(c1ccco1)N1CCOCC1 (stereo not drawn)	.	.	.	.	19	.
CC(=O)Nc1ccc(NC(=O)c2ccc(NS(=O)(=O)c3cc(C(C)(C)C)cc(C)c3C)cc2)cc1	.	.	.	.	11	.
O=C(Nc1ccc2oc(-c3cccnc3)nc2c1)c1ccc([N+](=O)[O-])o1	.	.	.	.	11	.
CCOC(=O)C(=O)NC1CC=CCC1c1ccc2c(c1)OCO2 (stereo not drawn)	/	/	/	/	.	/
CCOc1ccc(C2C(C#N)=C(N)SC(N)=C2C#N)c(OCC)c1	.	.	.	.	12	.
Cc1cccc(C)c1NC(=O)C(=O)NCCCN1CCOCC1	.	.	.	.	.	/
COc1cc2ccccc2cc1C(=O)N/N=C/c1cccnc1	/	/	/	/	21	.
SMILES	Wee1 degr inh	TNF necrop inh	zVAD death inh	HSV augment	V-ATPase pH	V-ATPase pH SP
Cc1ccc(C(=O)NNC(=O)c2ccco2)cc1	.	.	.	.	17	.
CCOC(=O)c1c(N)sc(C(=O)N(C)C)c1C	.	.	.	.	15	.
CCOC(=O)c1ccc(NC(=O)COC)cc1	.	.	.	.	.	/
N#CC1=C(N)Oc2c(ccc3cccnc23)C1c1cccnc1 (stereo not drawn)	.	.	.	/	9.7	.
O=[N+]([O-])c1cccc2c3c([nH]c12)CCCC3	.	.	.	.	.	/
COc1ccc(OCCC(=O)OCC(=O)NCCc2ccccc2)cc1	.	.	.	.	7.6	.
Cc1c(Cl)sn(-c2ccc(Cl)cc2)c1=O	.	.	.	.	66	61
Cc1cccc(NC(=O)COC(=O)c2nn(C)c(=O)c3ccccc23)c1C	/	/	/	/	.	/
O=C(c1ccccc1)C(CCC(CN1CCOCC1)C(=O)c1ccccc1)CN1CCOCC1 (stereo not drawn)	.	.	.	.	.	/
O=C(/C=C/c1ccco1)c1ccc(O)cc1	.	.	.	.	/	/
Cc1ccc(NC(=O)c2ncn(CCCN3CCN(c4ccccn4)CC3)n2)cc1C	/	/	/	/	13	.
O=C(/C=C/c1cccc(F)c1)Nc1cc(S(=O)(=O)N2CCOCC2)ccc1N1CCCC1	.	.	.	.	6.5	.
Cc1cc2nc(/N=C(\N)NC(=O)N3c4ccccc4Sc4ccccc43)nc(C)c2cc1C	.	.	.	.	.	/
OCC(O)C(O)C(O)c1cnn(-c2ccccc2)n1 (stereo not drawn)	/	/	/	/	.	/
COc1ccc(C(=O)Nc2ccc(Cc3ccncc3)cc2)cc1Br	.	.	.	.	/	/
CN(CC(=O)NC1CCCCC1)S(=O)(=O)c1ccc(Cl)cc1	.	.	.	.	11	.
O=C(Cn1c2ccc(F)cc2c2nc3n(c(=O)c21)CCS3)NCC1CCCO1 (stereo not drawn)	/	/	/	/	.	/
COC(=O)c1ccc(CNC(=O)c2cc(S(=O)(=O)NCc3ccccc3)ccc2C)cc1	/	/	/	/	.	/
N#Cc1cc2c([nH]c1=S)CCCCCC2	.	.	.	.	.	/
CN(CCC1CCOCC1)Cc1nc(Cc2ccccc2F)no1	.	.	.	.	11	.
CC(C)CN1CCNC(=O)C1CC(=O)NCCCN1CCCc2ccccc21 (stereo not drawn)	.	.	.	.	.	/
O=C1NC(=S)N/C1=C/c1cccc2ccccc12	/	/	/	/	9.1	.
Cc1ccc(NC(=O)CSc2ccc(-c3cccnc3)nn2)cc1	/	/	/	/	.	/
Cc1ccc(NC(=O)c2ncn(CCCN(CCCn3cnc(C(=O)Nc4ccc(C)c(C)c4)n3)Cc3ccc4[nH]ccc4c3)n2)cc1C	/	/	/	/	.	/
CC1Oc2ccccc2N(CC(=O)c2cccc(Cl)c2)C1=O (stereo not drawn)	.	.	.	.	8.0	.
SMILES	Wee1 degr inh	TNF necrop inh	zVAD death inh	HSV augment	V-ATPase pH	V-ATPase pH SP
CCN(CC(=O)Nc1ccc(NC(C)=O)cc1)C(=O)c1cccc2ccccc12	/	/	/	/	.	/
O=C1/C(=C/N(C(=O)c2ccco2)c2ccc(Br)cc2)Sc2ccccc21	.	.	.	.	.	/
Cc1cc(=O)oc2cc(NC(=O)c3c(Cl)cnn3C)ccc12	/	/	/	/	9.2	.
Cc1cc(C(=O)C(C(c2ccccc2)N2CCOCC2)N2CCOCC2)ccc1Cl (stereo not drawn)	/	/	/	/	.	/
CCn1c(=O)c(C(=O)NCc2ccccc2)c(O)c2ccccc21	/	/	/	/	.	/
Cc1ccc(S(=O)(=O)n2cnc(C)c2)cc1	/	/	/	/	13	.
CC(Oc1cc(F)ccc1[N+](=O)[O-])C(=O)Nc1ccc(S(=O)(=O)N2CCCC2)cc1 (stereo not drawn)	.	.	.	.	15	.
C/C(=C/c1ccccc1)C(=O)N1CCC(C)CC1	/	/	/	/	11	.
CC(C)(C)c1ccc(OCCCC(=O)N2CCOCC2)cc1	.	.	.	.	.	/
O=C(CCSc1ccc(Cl)cc1)NC1CCCCC1	.	.	.	/	13	.

Screening results as filed in PubChem.
